GCN5L2 inh = blocks human GCN5L2 histone acetyltransferase | Q92830 | GCN5L2 HAT assay, ThioGlo1 CoA-SH fluorescence | Potency, µM (titrated, usually from 58.9 µM), for inactives: top-dose activity change, negative = inhibition, most hits filed as inhibitors | 390,000 tested, 0.21% active | AID 504327; further: on the % scale 0 is the no-effect control and ±100 the full control effect
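Titration-based screen in which CoA formation is detected via maleimide probe ThioGlo1 (50uM) turning fluorescent on thiol reaction; substrates H3(1-25) 75uM and acetyl-CoA 70uM, GCN5L2 20nM, 20 min incubation at room temperature.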
APE1 inh = inhibitors of human APE1 endonuclease. Potency, µM (titrated, usually from 65.8 µM), without a hit: at the top dose activity change, negative = inhibition, actives largely listed as inhibitors. recombinant APE1, TAMRA/BHQ-2 abasic DNA cleavage fluorescence. 350,000 tested, 0.35% active. AID 2517. P27695;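 further: plate controls were vehicle for no effect and reference inhibitor for full effect; nearly all actives have a fitted effect of over 55% in size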
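APE1 at 0.75 nM preincubated 15 min at room temperature with compound. Reaction then started with 50 nM double-stranded THF-abasic substrate labelled with TAMRA/BHQ-2, and 525/598 nm fluorescence read kinetically. Activity taken as third-minus-first read difference, normalized to DMSO and NSC13755 controls.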
BLM inh = Bloom syndrome helicase (human) inhibition; Potency, µM (series often up to 56.1 µM), inactives show at the highest dose activity change, negative = inhibition, hits mostly inhibitors; 350,000 tested, 0.2% active; recombinant BLM DNA unwinding, fluorescence dequenching;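 further: plate controls were vehicle for no effect and no enzyme for full effect; nearly all actives have a fitted effect of over 35% in size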
RECQ1 inh-1 = blocks DNA unwinding by human RECQ1; Potency, µM (highest dose often 57.3 µM), without a hit: at the highest dose activity, negative = inhibition, actives largely listed as inhibitors; 240,000 tested, 0.54% active; AID 2549; RECQ1 DNA unwinding, red fluorescence kinetic read;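 further: plate controls were vehicle for no effect and no enzyme for full effect; nearly all actives have a fitted effect of over 30% in size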
Target sequence (P46063 whole entry, looked up): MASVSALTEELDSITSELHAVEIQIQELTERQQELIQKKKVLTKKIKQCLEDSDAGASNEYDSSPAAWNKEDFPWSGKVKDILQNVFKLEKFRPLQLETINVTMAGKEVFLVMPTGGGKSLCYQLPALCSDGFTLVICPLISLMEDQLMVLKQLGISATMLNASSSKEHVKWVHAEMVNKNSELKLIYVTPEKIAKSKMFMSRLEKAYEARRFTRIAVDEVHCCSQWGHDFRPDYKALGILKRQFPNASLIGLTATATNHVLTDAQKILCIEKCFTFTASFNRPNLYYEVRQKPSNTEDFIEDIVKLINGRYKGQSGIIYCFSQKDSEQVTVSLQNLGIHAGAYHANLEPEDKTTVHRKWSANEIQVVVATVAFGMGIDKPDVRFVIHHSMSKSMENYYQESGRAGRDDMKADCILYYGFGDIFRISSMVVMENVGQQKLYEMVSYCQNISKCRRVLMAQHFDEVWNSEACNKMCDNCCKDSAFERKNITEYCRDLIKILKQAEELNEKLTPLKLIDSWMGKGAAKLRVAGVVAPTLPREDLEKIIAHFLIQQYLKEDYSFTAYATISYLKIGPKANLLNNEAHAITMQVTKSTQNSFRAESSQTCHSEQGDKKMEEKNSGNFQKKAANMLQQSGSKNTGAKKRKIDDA
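50 nM RECQ1T1 preincubated 15 min with compound in Tris pH 8.0 buffer with MgCl2, DTT, Tween-20 and 2.5 ug/ml poly(dI-dC); started with 200 nM TAMRA/BHQ-2 forked duplex and 2 mM ATP. Unwinding read as fluorescence (525/598 nm), two reads 2 h apart.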
WRN inhibitor = blocks human WRN helicase; Q14191; WRN helicase unwinding, fluorescent forked duplex, kinetic; Potency, µM (top dose mostly 114 µM), without a hit: at the top dose activity change, negative = inhibition, hits mostly inhibitors; 360,000 tested, 0.46% active; further: on the % scale 0 is the no-effect control and ±100 the full control effect; nearly all actives have a fitted effect of over 55% in size
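WRN at 20 nM final preincubated with compound 15 min at room temperature; reaction started with 100 nM fluorophore/quencher forked duplex oligonucleotide and 2 mM ATP final. Unwinding followed kinetically by red fluorescence (ex 525, em 598 nm).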
ERG Ets-DNA blk = inhibitors of human ERG Ets domain-DNA interaction. P11308. fluorescence polarization, His-ERG Ets domain / labelled DNA. Potency, µM (series often up to 76.9 µM), without a hit: at the highest dose FP activity, negative = inhibition, most hits filed as inhibitors. 370,000 tested, 0.028% active. AID 624246; active means well fitted inhibition curve with a large enough effect in the polarisation, with a control signal flat; inconclusive means small, poorly fitted or top-dose-only effect, or effect the other way, or a change in a side signal; inactive means no such curve, though single readings can be large or run the other way; the % refers to the polarisation;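 further: polarization taken with two DNA probes labelled with fluorescein and Texas red; % of control where 0% means no effect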
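His-tagged ERG Ets domain (1 uM in the protein solution; 300mM KCl, 50mM Tris-HCl, 1mM EDTA, 1mM DTT, pH 7.5) received compound, then a probe mix of 5 nM fluorescein-DNA and 100nM Texas-615-DNA. Fluorescence polarization was read for both dyes.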
RECQ1 conf = confirmation of human RECQ1 helicase inhibitors; RECQ1 helicase DNA unwinding, fluorescence; Potency, µM (doses to about 229 µM), for the others: at the highest dose activity change, negative = inhibition, hits mostly inhibitors; AID 2708; 610 tested, 28% active; shares compounds with RECQ1 inh-1; further: on the % scale 0 is the no-effect control and ±100 the full control effect; nearly all actives have a fitted effect of over 45% in size
RECQ1 ADP FP = ADP displacement flagged in RECQ1 inhibitor counter-screen. shares compounds with RECQ1 inh-1. ADP fluorescence polarization displacement counterscreen. Potency, µM (series often up to 228 µM), for the others: at the highest dose activity change, negative = inhibition, most hits filed as inhibitors. 530 tested, 27% active. AID 2711; further: on the % scale 0 is the no-effect control and ±100 the full control effect; nearly all actives have a fitted effect of over 45% in size
RECQ1 inh-2 = RECQ1 helicase inhibition confirmed, round 2. shares compounds with RECQ1 inh-1. recombinant RECQ1 DNA unwinding, red fluorescence. Potency, µM (series often up to 119 µM), for inactives: at the top dose activity, negative = inhibition, most hits filed as inhibitors. 1,100 tested, 15% active; further: on the % scale 0 is the no-effect control and ±100 the full control effect; nearly all actives have a fitted effect of over 50% in size
* hit, by the source's call; i = inactive; ? = inconclusive; . = no result given; [ ] = remark or other dose. Only some compounds are listed: those with a hit (about 0.88% of all), similar ones and a draw of the others. Unless noted, the call rests on the fitted dose curve; in most records, active means well fitted curve in the direction sought with a large enough effect; inconclusive means small, poorly fitted or top-dose-only effect, or another doubt; inactive means no such curve, though single readings can be large; an effect the other way counts as inactive or inconclusive. Potency means the concentration at half of the fitted maximal effect.

SMILES	GCN5L2 inh	APE1 inh	BLM inh	RECQ1 inh-1	WRN inhibitor	ERG Ets-DNA blk	RECQ1 inh-2	others
Cc1cc(O)c2c(c1O)C(=O)c1c(O)cc(C)c(O)c1C2=O	2%	?	-1%	8%	.	.	.
COc1ccc(-n2c(O)c(/C=N/NS(=O)(=O)c3cc(C)ccc3C)c3ccccc3c2=O)cc1OC	-8%	?	-17%	14µM*	79µM*	132%	50µM*
c1ccc2c(Nc3ccc4c(c3)OCCO4)c3c(nc2c1)CCC3	3%	-1%	4%	?	-5%	-1%	-12%
CCCc1nc2ccccc2c(C(=O)OCC(=O)Nc2c(C)n(C)n(-c3ccccc3)c2=O)c1CC	21%	2%	1%	-11%	1%	14%	.	RECQ1 conf=12%;RECQ1 ADP FP=14%
COc1ccc(-n2c(Cc3cccn3C)nnc2SCC(=O)Nc2ccc(C(C)=O)cc2)cc1	-16%	-9%	-7%	22µM*	2%	-10%	-4%
CCOC(=O)C1=C(N)n2c(s/c(=C\c3ccco3)c2=O)=C(C(=O)OCC)C1c1ccco1 (centres undefined)	?	?	-11%	?	-10%	5%	?
Cc1c(C(=O)NCc2cccc(Br)c2)oc2ccc3c(c12)C(=O)CC(C)(C)O3	-7%	.	-12%	.	.	-17%	.
Cc1ccc(-c2nc3c(c(=O)[nH]c(=O)n3Cc3ccccc3)n2C)o1	?	22µM*	?	14µM*	-13%[11.6 µM]	12%	?	RECQ1 conf=?
COc1ccc2c(c1)O/C(=C\c1ccco1)C2=O	0%	?	3%	?	-17%	11%	-8%
CC(C)(C)[C@@H]1C=C(C(=O)NCc2ccccc2)O[C@H](OCc2ccc(CO)cc2)C1	-7%	16%	-5%	?	-3%	-2%	.	RECQ1 conf=6%[114 µM];RECQ1 ADP FP=?
CCn1c(SCC(=O)Nc2nccs2)nnc1-c1ccc(S(=O)(=O)N2CCCCCC2)cc1	1%	-1%	-2%	-14%	8%	-2%	.
COC(=O)c1c(NC(=O)Cc2cccs2)sc2c1CCCC2	-10%	?	-25%	28µM*	?	-5%	?
CC(C)(C)NS(=O)(=O)c1cccc(-c2nnc(SCc3ccc(C(=O)O)cc3)n2-c2ccccc2)c1	.	50%	.	.	.	.	.
O=C(NCc1ccco1)[C@@H]1CSC2c3ccccc3C(=O)N21 (some centres undefined)	-19%	-11%	-22%	?	-28%	-6%	?
COc1ccc(N=C2NC(=O)/C(=C/C=C/c3ccccc3)S2)cc1	0%	2%	-2%	17%	-11%	-2%	.
CCCC/C=C/[C@H](C)[C@@](C)(COC(=O)c1ccc(Br)cc1)Cc1ccccc1	.	0%	4%	i	.	.	.
O=C(CCc1ccccc1)NC(=S)Nc1cc(C(F)(F)F)ccc1N1CCOCC1	-13%	15%	-11%	?	-14%	-3%	-9%
COc1ccc(CCNC(=O)c2ccc3nc(N4CCCCC4)sc3c2)cc1OC	-5%	-8%	-2%	.	0%	2%	.
Cc1ccc(C(=O)N/N=C/c2ccc3c(c2)OCO3)o1	-7%	1%	-2%	2%	3%	-1%	.
c1ccc(Cn2c(SCc3cn4cccnc4n3)nnc2-c2ccco2)cc1	-6%	-1%	3%	11%	-6%	-6%	.
CC1=Nc2ccccc2/C1=C/c1nc(-c2ccc(C)s2)oc1O	-13%	-12%	-7%	?	19%	?	?
Nc1c(Cl)cc(Cl)cc1Cl	.	3%	.	4%	.	.	.
CCOC(=O)c1c(NC(=O)CSc2cn(CCNC(=O)c3ccc(OC)c(OC)c3)c3ccccc23)sc2c1CCCC2	-10%	.	-10%	.	.	1%	.
O=C(O)c1cccc([N+](=O)[O-])c1	.	5%	.	-6%	.	.	.
COC(=O)c1cc2c(-c3ccccc3)cc3ccccn3c-2c1C(=O)OC	-7%	-5%	-17%	?	?	1%	79µM*
SMILES	GCN5L2 inh	APE1 inh	BLM inh	RECQ1 inh-1	WRN inhibitor	ERG Ets-DNA blk	RECQ1 inh-2	others
Cc1ccccc1-c1cc(Nc2ccc(F)cc2)ncn1	-9%	-2%	-8%	-2%	.	.	.
Cc1csc2nc3cc(C(N)=O)ccc3c(=O)n12	-22%	-3%	6%	i	1%	2%	.
CCc1nnc(SCC(=O)N2CCCc3ccccc32)nc1CC	2%	-1%	1%	-3%	-4%	8%	.
O=C(Nc1ccc(-n2nncc2-c2ccco2)cc1)c1cc2ccccc2oc1=O	-6%	?	-18%	6.3µM*	50µM*	0%	?	RECQ1 conf=4.5µM*;RECQ1 ADP FP=4%[91.9 µM]
Cc1ccc(S(=O)(=O)N(Cc2nc(-c3cccc(C)c3)no2)C2CCCCC2)cc1	-6%	.	-4%	.	.	0%	.
O=C(CSc1n[nH]c(-c2ccc(S(=O)(=O)N3CCCCC3)cc2)n1)Nc1nccs1	-3%	?	-6%	i	-12%	.	.	RECQ1 conf=-6%;RECQ1 ADP FP=25%
CCc1cccc(NC(c2ccccc2)c2nnc(-c3ccccc3F)o2)c1 (centres undefined)	-10%	.	-14%	.	.	-5%	.
CN(C)c1ccc(C2C3=C(CCCC3=O)OC3=C2C(=O)CCC3)cc1	3%	7%	-14%	?	-17%	2%	1%
Cc1ccc(S(=O)(=O)N2CCCCC2)cc1NC(=O)Cn1ccc(C(F)(F)F)n1	-2%	-5%	-6%	40µM*	-3%	-9%	-5%
Cc1cc(C(=O)NC(Cc2c[nH]c3ccccc23)C(=O)O)c(C)o1 (centres undefined)	-25%	10%	1%	.	1%	24%	.
CCc1ccc(/C=C/C(=O)c2cc(Br)ccc(=O)c2O)cc1	?	?	-21%	?	-27%	7%	?
O=C1c2ccccc2C(=O)c2c(NCCCN(CCO)CCO)cccc21	22%	?	16µM*	20µM*	25µM*	27%	18µM*

Source: PubChem
